Source: PubChem BioAssay AID743279 (National Center for Advancing Translational Sciences (NCATS), 2014)
Hit rate of the full screen: of about 360,000 compounds, about 17,000 (4.7%) were called active. Roughly 5% stayed inconclusive and do not appear here. No stated cut-off is given here; in the data, active means activity change below about -50%; inconclusive means mostly about -30% to -49%; inactive means weaker than that. The list comes from a sample in which actives are over-represented; it also holds similar structures and randomly drawn compounds.

Test: qHTS for Inhibitors of Inflammasome Signaling: IL-1-beta AlphaLISA Primary Screen
Settings: THP-1 LPS/ATP IL-1B secretion, 16 h; at 57.5 µM, hits give low values
Summary of the method: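 THP-1 cells pretreated 1 hr with compounds (up to 57.5 uM final), then stimulated with LPS (250 ng/mL final) plus ATP (1.25 mM final); secreted IL-1B measured by AlphaLISA after 16 hr, decreased signal indicating inhibition.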
On the % scale 0 is the no-effect control and ±100 the full control effect.

Activity change, active:
CC1=C/C(=N\OS(=O)(=O)c2ccccc2)C=CC1=O -100%, COc1ccc(C(=O)Nc2ccc(C3(C#N)CCCC3)cc2)cc1OC -55%, CCCCCCSc1ccc([C@@H]2[C@@H]3C(=O)N(CC)C(=O)[C@@H]3[C@]3(C(=O)OC)CCCCN23)cc1OC -74.8%, COc1ccc(CSc2nnnn2-c2ccc(O)cc2)cc1F -64.2%, CC(=O)N1CCN(S(=O)(=O)c2c(F)cc(F)c(Cl)c2F)CC1 -92.4%, COc1ccc(CCNCc2c(-c3ccccc3)n(C)c3ccccc23)cc1 -97.2%, Oc1cccc(C2c3[nH]c4ccccc4c3CCN2Cc2cnn(-c3ccccc3)c2)c1 (stereo unspecified) -64%, N#Cc1nc(COc2ccc(Cl)cc2)oc1N1CCCC1 -69.8%, CC(C)=CCc1c(O)c(CC=C(C)C)c2occ(-c3ccc(O)cc3)c(=O)c2c1O -78.8%, Cc1nn(-c2ccccc2)c(C)c1NC(=O)CCl -95%, CC(C)(c1ccccc1)c1ccc(OCCN)cc1 -93.8%, O=C(Nc1cccnc1)c1cc(Cl)ccc1Cl -60.5%, COc1ccc(-c2nn3c(-c4ccccc4)nnc3s2)cc1OC -54.1%, COc1ccc(C(O)(C2CCCCC2)C(CN2CCCC2)c2ccccc2)cc1 (stereo unspecified) -54.5%, CC(C)(C)c1cc(=O)n2c(nc3ccccc32)[nH]1 -74.5%, COc1ccc(-c2csc(Nc3ccccn3)n2)cc1 -86.3%, CCCC[C@@H]1CN=C(N)N1CCc1cc(C(F)(F)F)cc(C(F)(F)F)c1 -103%, CC(=O)Nc1ccc(S(=O)(=O)NCC(=O)OCc2cc(=O)oc3ccc4ccccc4c23)cc1 -58.2%

Activity change, inactive:
CSCCC(NC(=O)c1ccccc1)C(=O)N1CCCCCCC1 (stereo unspecified) -20.8%, COc1ccc(C(=O)Nc2cccc(/C=C(/CCC(=O)O)c3nc4ccccc4s3)c2)cc1 51.8%, Cc1ccc(S(=O)(=O)N(CCc2ccccc2)c2ccc3c(c2)C2CC3CCN2C(=O)OCc2ccccc2)cc1 (stereo unspecified) -16.8%, COc1cccc(-c2cnc3c(NC(C)=O)cc(-c4cccc(NC(C)=O)c4)cn23)c1 10.8%, CC1CCN(C(=O)CSc2nnc(-c3ccco3)n2N)CC1 3.36%, COCCN(CCOC)S(=O)(=O)c1ccc(/C(O)=C(\C#N)c2nc3ccccc3[nH]2)cc1 -11.3%, COc1ccc(Nc2ccc3ccccc3c2)cc1 -4.37%, COC(=O)CN1C(C)=Nc2ccc(Br)cc2C1c1ccccc1 (stereo unspecified) -27.1%, CCn1cc(C(=O)NCC2CCCO2)c(=O)c2cc(S(=O)(=O)N3CCCCC3)ccc21 (stereo unspecified) -22.1%, COc1ccc(S(=O)(=O)NC(=O)C2(C)CCN2C(=O)COc2ccc(Cl)cc2)cc1 (stereo unspecified) 21%, N#C/C(=C\C1=C(N2CCOCC2)C(=C\c2ccccc2)/CC1)C(=O)Nc1ccccc1F 5.35%, Oc1[nH]c2ccccc2c1N=Nc1c(F)c(F)c(F)c(F)c1F -7.81%, CCN(CC)C(=O)N(CC)Cc1ccccc1 3.47%, CCN(CC(=O)Nc1c(F)cccc1F)C(=O)c1ccc(S(=O)(=O)N2CCCCC2)cc1 -1.87%, O=C(COc1ccc(F)cc1)N(CC1=CCS(=O)(=O)C1)c1ccccc1 0.865%, CC1(C(=O)NCc2ccc3c(c2)OCO3)CCN1C(=O)Cc1cccc2ccccc12 (stereo unspecified) -20.8%, COc1ccccc1C(=O)Nn1c(-c2cccs2)nc2ccccc2c1=O -3.33%, O=C(CC[C@H]1O[C@@H](n2ccc(=O)[nH]c2=O)[C@H](O)[C@@H]1O)N[C@H](Cc1ccccc1)C(=O)NCc1ccco1 17.1%, COc1ccc(-c2cc(C(=O)N(C)Cc3ccc(OC)c(OC)c3OC)c3ccccc3n2)cc1OC -13.9%, Cc1ccc2nc(-c3cccnc3)c(NC3CCCC3)n2c1 -1.15%, COc1ccc(C(=O)CCC(=O)Nc2cccnc2)c(OC)c1 -9.85%, Cc1cc2nc(-c3ccco3)c(Cc3cccc(F)c3)n2c(C)c1Br 5.29%, CCCOc1ccc(C(=O)CCC(=O)OC(C)C(=O)Nc2ccc(NC(C)=O)cc2)cc1 (stereo unspecified) 10.1%, CCOn1c(=O)c(=O)n(O)c2ccccc21 33.6%, O=C(COC(=O)c1ccc(O)cc1O)NC(=O)c1ccccc1 13.5%, COc1ccccc1NC(=O)Nc1nnc(Cc2ccc(F)cc2)s1 28.6%, Cc1[nH]c2ccccc2c1/C=N/NC(=O)CNC(=O)c1ccc2c(c1)OCO2 0%, CC1(C(=O)NCc2ccc(F)c(F)c2)Cc2c(-c3ccc4c(c3)OCO4)ccnc2O1 (stereo unspecified) 46.6%, CN(C)CCN(C(=O)CN1C(=O)c2ccccc2C1=O)c1nc2cc3c(cc2s1)OCCO3 10%, COc1ccc(OC)c(C(=O)NC2CCCc3c2cnn3-c2cc(C)cc(C)c2)c1 (stereo unspecified) -20.1%, CCCCNc1nc2c(c(=O)[nH]c(=O)n2C)n1CCOc1ccccc1 26.9%, OCCN1CCN(CCO)C1=S 15.9%, Cc1nc(-c2ccc(F)cc2)c(CC(=O)N2CCN(S(=O)(=O)c3ccc(F)cc3)CC2)s1 -7.47%, Cc1ccccc1S(=O)(=O)N1[C@@H](c2cccc(Cl)c2)C(C(=O)OC(C)(C)C)=CC[C@H]1c1ccc(Cl)cc1 -7.69%, Cc1cc(=O)oc2cc(NC(=O)C3CC(=O)N(Cc4ccccc4)C3)ccc12 (stereo unspecified) 0%, CCC1CCCCN1C(=O)CSc1nc2c(c(=O)n(C)c(=O)n2C)n1C (stereo unspecified) 2.3%, COc1ccc(OC)c(C(=O)c2ccc(Cl)cc2)c1 1.55%, CCCCn1c(SCC(=O)NCC2CCCO2)nc2ccc(N3CCOCC3)cc2c1=O (stereo unspecified) -7.71%, O=C(NCc1cccnc1)c1cc(C2CCCCN2C(=O)CCc2ccccc2)on1 (stereo unspecified) 19.3%, O=C(NCc1ccco1)c1ccc([N+](=O)[O-])cc1Cl 15.3%, CC(=O)NC(C)(C)C1CC=C(C)/C(=N\O)C1 (stereo unspecified) 3.35%, Cc1ccc2sc(N(CCN(C)C)C(=O)/C=C/c3cccs3)nc2c1C 6.57%, Cc1ccc(-n2c(SCC(=O)N3c4ccccc4Sc4ccccc43)nnc2-c2ccncc2)cc1 -10.1%, C[C@@H]1ON(C)[C@H]2C[C@H]3c4cc(N5CCN(C)CC5)ccc4CCN3C(=O)[C@@H]12 -12.3%, O=C(Nc1ccc(NC(=O)c2ccc3c(c2)OCO3)cc1)c1cccc(Cl)c1 9.41%, O=C(c1ncn2c1c(=O)[nH]c1ccccc12)N1CCc2ccccc2C1 1.53%, CC(=O)N=c1ncn(CC(COC(C)=O)OC(C)=O)c2nc[nH]c12 (stereo unspecified) -17.6%, COc1cc(CN2CCCN(C)CC2)c([N+](=O)[O-])cc1OC 26.5%, O=C1NC[C@H](CCCCN2CCN(CCc3ccccc3)C(=O)C2=O)N(CC2CCCCC2)C1=O -14.3%, Cc1cccc(C)c1N1CCN(S(=O)(=O)N2CCOCC2)CC1 0%, S=C(NCc1cccnc1)Nc1ccc(Cl)cc1Cl 11%, CC(C)(C)NCc1cc(Br)ccc1OC1CCCC1 -13.9%, CCOc1ccc(C(O)Cc2nc3ccccc3n2C)cc1 (stereo unspecified) -16%, Cc1ccc(CN2CCN(Cc3cn(C)nc3-c3ccccc3)CC2CCO)o1 (stereo unspecified) 40.4%, Cc1[nH]c2ccccc2c1C(=O)C(=O)NCc1nnnn1-c1cccc(F)c1 10.9%, CCOCCOC(=O)C1=C(C)NC(=O)NC1c1ccc2c(c1)OCO2 (stereo unspecified) -7.25%, CC(=O)c1ccc(Oc2cc(C)nc(-n3nc(C)cc3C)n2)cc1 46.7%, CC1(C)OC(=O)C2=C(C[C@@H](C3CCCC3)O[C@@H]2c2ccc(Cl)cc2)O1 30.2%, Cc1ccc(S(=O)(=O)N2CCN(C(=O)COC(=O)c3c(C)cc(C)cc3C)CC2)c(C)c1 -9.93%, CCCS(=O)(=O)NC(=O)C1(C)CCCN(C(=O)c2cccs2)C1 (stereo unspecified) 1.15%, C(#CCN1CCOCC1)CCCN1CCOCC1 26%, Nc1nnc(SCCN2C(=O)c3ccccc3S2(=O)=O)s1 10.6%, COc1cc(-c2nnc(NC(=O)CS(=O)(=O)c3ccc(Cl)cc3)o2)cc(OC)c1OC -11%, CC(CN1CCC(n2nccc2NC(=O)C2CCCC2)CC1)c1ccccc1 (stereo unspecified) -14%, O=C(CSc1n[nH]c(=O)n1-c1ccccc1)Nc1ccccc1C(F)(F)F 14.4%, CC(=O)Nc1ccc(CN2CCC(Oc3ccc(C(=O)N4CCCC4)cc3)CC2)cc1 20.8%, CCNC(=O)C1(C)CCN(Cc2ccc(C(=O)OCC)o2)C1 (stereo unspecified) 0%, CC(C)(C)c1ccc(/C=C2\SC(=O)N=C2N)cc1 3.39%, C/C(=N\NC(=S)NCc1ccccc1)c1ccc(Cl)cc1 0%, COc1cccc(CN(C)C(=O)CC[C@H]2O[C@@H](n3cnc4c(NC(=O)c5ccccc5)ncnc43)[C@H](O)[C@@H]2O)c1 -16.9%, CC1CCN(c2ccc3c(c2)S(=O)(=O)c2cc(C(=O)O)ccc2C3=O)CC1 22%, Cc1c(C(=O)Nc2ccccc2)sc2nc3n(c(=O)c12)CCCCC3 -7.47%, FC(F)(F)c1ccccc1Cc1c(-c2ccccc2)nc2c3ccccc3ccn12 14.3%
